In the library only some 1.9% were active in any assay of this set; here they are far more common.
GRK2 aptamer HTS: human GRK2 inhibition via aptamer displacement; P25098; inhibition of aptamer binding, % at 10 µM; bead flow cytometry, FAM-aptamer displacement from GRK2; 330,000 tested, 0.59% active;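 active = inhibition of aptamer binding above 40%, roughly 3 SD of noise, on plates passing a quality check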;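 also: median bead fluorescence of bound FAM aptamer so fluorescent compounds give negative values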
Target sequence (P25098 whole entry, looked up): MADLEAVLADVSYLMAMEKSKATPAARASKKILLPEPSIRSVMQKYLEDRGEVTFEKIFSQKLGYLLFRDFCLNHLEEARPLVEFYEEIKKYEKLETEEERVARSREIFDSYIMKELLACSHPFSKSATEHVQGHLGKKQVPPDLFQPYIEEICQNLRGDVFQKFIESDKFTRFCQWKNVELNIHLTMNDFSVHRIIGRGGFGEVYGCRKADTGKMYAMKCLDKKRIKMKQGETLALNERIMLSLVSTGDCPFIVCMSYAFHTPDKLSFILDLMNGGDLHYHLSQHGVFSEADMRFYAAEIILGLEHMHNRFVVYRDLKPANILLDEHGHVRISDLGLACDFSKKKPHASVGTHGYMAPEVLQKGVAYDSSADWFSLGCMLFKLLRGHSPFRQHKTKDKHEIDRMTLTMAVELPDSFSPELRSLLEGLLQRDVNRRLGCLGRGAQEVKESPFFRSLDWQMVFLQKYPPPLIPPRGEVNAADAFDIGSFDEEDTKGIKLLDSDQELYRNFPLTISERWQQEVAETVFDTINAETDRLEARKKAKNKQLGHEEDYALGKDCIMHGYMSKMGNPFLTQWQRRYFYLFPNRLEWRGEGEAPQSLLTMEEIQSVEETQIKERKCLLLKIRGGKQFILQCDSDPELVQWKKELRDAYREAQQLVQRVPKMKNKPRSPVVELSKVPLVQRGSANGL
PABP polyA inh: blocks human PABP binding to poly(A) RNA; 290,000 tested, 1% active; inhibition, % at 35 µM; fluorescence polarization;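 also: calls also rest on retests at 20 µM and on dose response follow-up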
eIF4H FP inh: inhibitors of RNA binding by human eIF4H; eIF4H fluorescence polarization binding assay; inhibition, % at 35 µM; 290,000 tested, 0.94% active; AID 2012; Q15056;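 also: calls also rest on retests at 20 µM and on dose response follow-up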
PERK inhibitor: blocks human PERK kinase | 220,000 tested, 0.17% active | inhibition, % at 5.6 µM | CHO PERK-DD fusion, SEAP luminescence translation reporter | AID 1416;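 active = inhibition above the mean inhibition of all tested compounds plus 3 SD, set separately per screening campaign, cut at about 2.9% in these data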;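 also: PERK kinase domain activated by AP20187 dimerizer at 100 nM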
MLLE-PAM2 inh: blocks PAM2 peptide binding to the PABP1 MLLE domain; P11940; GST-MLLE / FITC-PAM2 fluorescence polarization; inhibition, % at 20 µM; AID 588489; 360,000 tested, 0.36% active; in the data active = inhibition above about 35%, passing the limit was not always enough
Each line names hits and unclear results; the compound was inactive in the other large screens. Unless noted, no rule for the calls is given here.

COCc1cc(C)nc(NCCO)c1C#N	none
CC(C)CC(C(=O)OCC(=O)N1CCN(c2ccccc2)CC1)N1C(=O)c2ccccc2C1=O (stereo not given)	none (no result: GRK2 aptamer HTS, PABP polyA inh, eIF4H FP inh, PERK inhibitor)
c1ccc(CC2CCN(C3=Nc4cccc5cccc3c45)CC2)cc1	eIF4H FP inh 92
Cc1cc(SC#N)cc(C)c1NC(=O)CCl	none
O=C(O)c1ccc(NCc2cccc(Br)c2)cc1	PABP polyA inh 117.7, eIF4H FP inh active
O=C(CSc1nnc(Nc2ccccc2F)s1)NCc1ccco1	none (no result: GRK2 aptamer HTS)
Cc1ccc2c(c1)N(C(=O)c1ccco1)C(C)(C)c1ssc(=S)c1-2	PABP polyA inh 75, eIF4H FP inh active
CCOC(=O)N1CCN(C(=O)CNS(=O)(=O)c2cccs2)CC1	none
Cc1ccccc1-c1nc(CN2CCCC(C(=O)NCCCN3CCOCC3)C2)c(C)o1 (stereo not given)	none
CN(C)CCCNc1c2c(nc3ccccc13)CCC2	PABP polyA inh 60 (no result: PERK inhibitor)
O=C(CSc1ccc2nnc(CCNC(=O)c3ccccc3)n2n1)NCCc1ccccc1	none (no result: PERK inhibitor)
N#Cc1cnn2c(-c3ccccc3)ccnc12	none
Cc1ccc(/C=C/c2onc(C)c2S(=O)(=O)N2CCC(C(=O)N3CCCCC3)CC2)cc1	none (no result: PERK inhibitor)
C=CCC[C@@H](Cc1ccc(F)cc1)C(=O)OC[C@H](C)NC(=O)[C@@H](CC=C)CC(=O)N[C@@H](CO)Cc1ccccc1	GRK2 aptamer HTS 83.0 (no result: PABP polyA inh, eIF4H FP inh, PERK inhibitor)
COc1ccc(C(=O)CC(=O)C(=O)NCCc2cccc(C)c2)cc1	none
Cc1cc(C(=O)CSc2nnc(-c3ccc(F)cc3)o2)c(C)n1CC1CCCO1 (stereo not given)	none
COc1ccc(/C=C2/C(=O)OCc3cc(OC)c(OC)cc32)cc1	PABP polyA inh 104, eIF4H FP inh active
O=C(O)c1cc(-c2cc(C(=O)O)c3ccccc3n2)nc2ccccc12	none (no result: PERK inhibitor, MLLE-PAM2 inh)
CCCCNC(=S)NNC(=O)c1csc(C)c1	PABP polyA inh 53, eIF4H FP inh active
COc1cc(/C=C/C(=O)Nc2nnc(CC(C)(C)C)s2)cc(OC)c1OC	MLLE-PAM2 inh 44
COc1ccc(-c2cc(=O)c3c(O)cc(OC4OC(COC5OC(C)C(O)C(O)C5O)C(O)C(O)C4O)cc3o2)cc1O (stereo not given)	none (no result: PABP polyA inh, eIF4H FP inh, PERK inhibitor)
Cn1c(=O)c2[nH]c(COc3ccccc3)nc2n(C)c1=O	MLLE-PAM2 inh 63.0 (no result: GRK2 aptamer HTS, PABP polyA inh, eIF4H FP inh, PERK inhibitor)
Cc1cccc2c(N=O)c(O)[nH]c12	none
Cc1c(C(=O)N2CCCC(C)(C(=O)NS(=O)(=O)C3CC3)C2)oc2ccccc12 (stereo not given)	none (no result: GRK2 aptamer HTS, PABP polyA inh, eIF4H FP inh, PERK inhibitor)
CCN(CC)CCN(CC(=O)N(C1CCCCC1)C1CCCCC1)C(=O)c1ccco1	none
CS(=O)(=O)N1CCN(c2ccc([N+](=O)[O-])c(NCc3ccc(Cl)cc3)c2)CC1	PABP polyA inh 122.4, eIF4H FP inh active
COc1ccc(C(=O)NC(=S)Nc2ccc(S(=O)(=O)Nc3cc(OC)nc(OC)n3)cc2)cc1	none (no result: PERK inhibitor)
O=c1c2ccccc2oc2cc(-c3ccc4[nH]ccc4c3)ccc12	none (no result: GRK2 aptamer HTS, PABP polyA inh, eIF4H FP inh, PERK inhibitor)
Cc1sc2ncnc(SCC#N)c2c1C	eIF4H FP inh 37
CCCCCOC(=O)Nc1ccc(S(=O)(=O)Nc2cccc([N+](=O)[O-])c2)cc1	none
O=C1C=CC(=O)N1c1ccc(Nc2ccccc2)cc1	MLLE-PAM2 inh 41 (no result: GRK2 aptamer HTS, PABP polyA inh, eIF4H FP inh, PERK inhibitor)
C/C(=C\C(=O)OCC(=O)NCc1ccccc1)C(=O)OCC(=O)NCc1ccccc1	GRK2 aptamer HTS 80.0
C=CCOc1ccc(C2OC34CCCCC3C(C#N)(C#N)C2(C#N)C(=N)O4)cc1 (stereo not given)	PABP polyA inh 104, eIF4H FP inh 84
NS(=O)(=O)c1ccc(NC(=S)NC(=O)/C=C/c2ccco2)cc1	eIF4H FP inh 85.3
Cc1cccc(-n2nnnc2SCC(=O)Nc2ccc(N3CCN(C)CC3)cc2)c1	none (no result: PERK inhibitor)
Cc1cccc(C(=O)N[C@H](C(=O)OCc2cc(=O)n3c(n2)sc2ccccc23)C(C)C)c1	PABP polyA inh active, eIF4H FP inh 85
CC1(C)CC(=O)C=C(c2n[nH]nc2C2CC2)C1	none (no result: GRK2 aptamer HTS, PABP polyA inh, eIF4H FP inh, PERK inhibitor)
COc1ccccc1OCC(=O)Nn1c(=S)[nH]c2ncccc2c1=O	MLLE-PAM2 inh 43.7
O=C(NCC(c1ccco1)N1CCCC1)c1sc2ccccc2c1Cl (stereo not given)	PABP polyA inh 84, eIF4H FP inh 85 (no result: PERK inhibitor)
CC(=O)c1c(COC(=O)c2cccnc2)nc2ccccc2[n+]1[O-]	PABP polyA inh 64
COc1ccc(OC)c(-c2cc(C(=O)N/N=C(\C)c3cccnc3)c3ccccc3n2)c1	none (no result: PERK inhibitor)
